# Laboratory results reported in PubChem BioAssay (NCATS).
# Inconclusive results are not listed. A call without a number means that no potency is given here. Unmarked numbers belong to inactive results. Activity calls are given as the source filed them. Calls follow the shape of the dose curve; as a rule, active = well fitted curve in the direction sought with a large enough effect; inconclusive = small, poorly fitted or top-dose-only effect, or another doubt; inactive = no such curve, though single readings can be large; an effect the other way counts as inactive or inconclusive. Square brackets hold non-standard residues; d marks the D form. Peptide text beside a SMILES is read from it. ξ: configuration not given here. ξPhe(βξ-Me) = CC(c1ccccc1)C(N)C(=O)O; GABA = NCCCC(=O)O
# Molecular target: Aldehyde dehydrogenase, mitochondrial (Homo sapiens) (UniProt P05091)
# Assay: qHTS for Inhibitors of the Aldehyde Dehydrogenase Family (ALDH2) Primary screen (AID 2061308); also: nearly all actives have a fitted effect of over 55% in size
# Conditions: ALDH2 enzyme inhibition qHTS, 1536-well; series mostly up to 56 µM
Compound,Potency,"activity change, negative = inhibition"
C=C1CC[C@]2(C(=O)O[C@@H]3O[C@H](CO)[C@@H](O)[C@H](O)[C@H]3O)CC[C@]3(C)C(=CCC4[C@@]5(C)C[C@H](O)[C@@H](O[C@@H]6O[C@H](C(=O)O)[C@@H](O)[C@H](O)[C@H]6O)[C@](C)(C=O)C5CC[C@]43C)C2C1 (some centres undefined),inactive,
CC(C)C1=CCC(C)(O)C(OC2OC(CO)C(O)C(O)C2O)C1 (centres undefined),inactive,
COC(=O)C1=CO[C@@H](O[C@@H]2O[C@H](CO)[C@@H](O)[C@H](O)[C@H]2O)[C@H]2[C@@H]1[C@H](O)C[C@]2(C)O,inactive,
CC(=O)OC1C=C(C(=O)O)C2(CO)CCC(C)C(C)(CCc3ccoc3)C2C1 (centres undefined),inactive,
COC(=O)C1=CO[C@@H](O[C@@H]2O[C@H](CO)[C@@H](O)[C@H](O)[C@H]2O)/C(=C\CO)[C@@H]1CC(=O)OCCc1ccc(O)cc1,inactive,
C[C@@H]1C(=O)OC[C@H]2C(C(=O)O)=C[C@@H]3CC(C)(C)C[C@]312,inactive,
COc1c(/C=C/C(C)(C)O)ccc2c1C(=O)OCc1cc(C)cc(O)c1O2,inactive,
CO[C@@H]1[C@H](O)CCC2(CO2)[C@H]1[C@@]1(C)O[C@@H]1CC=C(C)C (some centres undefined),inactive,
CC1CCC2(C)CCC3(C)C(=CCC4C5(C)CCC(O)C(C)(C(=O)O)C5CCC43C)C2C1C (centres undefined),inactive,
C=C1C[C@@]23CC[C@@H]4[C@](C)(C(=O)O)CCC[C@@]4(C)C2=CC[C@H]1C3,inactive,
CC(=O)OC[C@@]12[C@H](O)C[C@@H](C)[C@]3(C[C@@H](c4ccoc4)OC3=O)[C@H]1C[C@H](O)C[C@]21CO1,inactive,
CC1=CC(=O)[C@@]2(C(C)C)C[C@@H]12,inactive,
CC1(C)CCCC2(C)C(CO)C(CO)=CCC12 (centres undefined),inactive,
COC(=O)[C@]12C(=O)C(C)=C(O)[C@@]1(C)C(C)=CC1[C@@]34CC[C@@H](OC(C)=O)C(C)(C)C3[C@H](C[C@]12C)OC4=O (some centres undefined),inactive,
O=C(Nc1nc2cc(C(F)(F)F)cc(NC3CC3)n2n1)c1cccnc1,inactive,
COc1cc2c(c(OC)c1O)C(c1ccc(O)cc1)C1C(=O)OC3C(COC(=O)C1=C2)OC(CO)(OC1OC(COC(=O)/C=C/c2ccc(OC4OC(C)C(O)C(O)C4O)cc2)C(O)C(O)C1O)C3O (centres undefined),inactive,
CC(CCO)CCC1C2(C)CCCC(C)(C)C2CC[C@@]1(C)O (some centres undefined),inactive,
CC1CC[C@]2(C(=O)O)CC[C@]3(C(=O)O)C(=CCC4[C@@]5(C)CC[C@H](OC6OC(C)C(O)C(OC7OC(CO)C(O)C(O)C7O)C6O)C(C)(C)C5CC[C@]43C)C2C1C (some centres undefined),inactive,
CC1(C)CC[C@]2(C(=O)OC3OC(CO)C(O)C(O)C3O)CC[C@]3(C)C(=CCC4[C@@]5(C)C[C@@H](O)[C@H](OC6OC(C(=O)O)C(O)C(O)C6O)C(C)(C)C5CC[C@]43C)[C@@H]2C1 (some centres undefined),inactive,
COC1OC(=O)C2=C1C1(C)CCCC(C)(C)C1CC2O (centres undefined),inactive,
C=C1CC[C@H]2[C@@H](/C=C(\C)C(=O)[C@@]3(OC(C)=O)C[C@H](C)[C@H](OC(C)=O)[C@@H]3[C@H]1OC(C)=O)C2(C)C,inactive,
CC1NC(=O)CCCNC(=O)C(Cc2c[nH]c3ccccc23)NC(=O)C(C)NC(=O)C(C(C)C)NC(=O)C(C(C)c2ccccc2)NC(=O)C(C(C)C)NC1=O (stereo not drawn) (cyclo([GABA]AV[ξPhe(βξ-Me)]VAW); configuration not given here),inactive,
O=C1NC2CCc3nc4ccccc4c(=O)n3C2=Nc2ccccc21 (centres undefined),inactive,
CC1(C)CC2C3=CCC4C5(C)CCC(OC6OC(CO)C(O)C(OC7OC(CO)C(O)C(OC8OC(CO)C(O)C(OC9OC(COC%10OC(CO)C(O)C(O)C%10O)C(O)C(O)C9O)C8O)C7O)C6O)C(C)(C)C5CCC4(C)C3(C)CCC2(C(=O)O)CC1O (centres undefined),,8.77% [at 11.2 µM]
CNc1cccc(CCOc2ccc3c(c2)CN(CC(F)(F)F)C(=O)[C@H](CC(=O)O)C3)n1,inactive,
CC1CC(=O)C2=C(CCC3(O)C(O)c4c(O)cccc4C(=O)C23O)C1 (centres undefined),inactive,
C=C(C)C(C)C1OC23CC4(CO2)C(CCC2C5(C)CCC(OC6OCC(O)C(OC7OC(CO)C(O)C(OC8OCC(O)C(O)C8O)C7O)C6OC6OC(CO)C(O)C6O)C(C)(C)C5CCC24C)C3C(C)(O)C1OC(C)=O (centres undefined),inactive,

# Molecular target: Retinaldehyde dehydrogenase 3 (Homo sapiens) (UniProt P47895)
# Assay: qHTS for Inhibitors of the Aldehyde Dehydrogenase Family (ALDH1A3) Primary screen (AID 2061315)
# Conditions: ALDH inhibition qHTS; series mostly up to 56 µM
Compound,Potency,"activity change, negative = inhibition"
C=C1CC2OC(=O)C(COC)C2C(OC(=O)/C(C)=C\C)CC2(C)OC1=CC2=O (centres undefined),inactive,
Cn1nnc(-c2ccc(-c3ccc(N4C[C@H](CO)OC4=O)cc3F)cn2)n1,inactive,
O=C1CC[C@H](C(=O)N2CCCCC2)N1,inactive,
CC1(C)[C@@H](O)CC[C@]2(C)[C@H]3CC=C4[C@@H]5C[C@](C)(C(=O)O)CC[C@]5(C)CC[C@@]4(C)[C@]3(C)CC[C@@H]12,inactive,
C=C(C(=O)OC)C1C(O)CC2(C)C(O)CCC(=O)C2C1O (centres undefined),inactive,
COc1cc(/C=C2\CC[C@H]3COC[C@@H](c4cc(F)c(F)c(F)c4)N3C2=O)ccc1-n1cnc(C)c1,inactive,
C=C1CCC2C(C)(C(=O)O)CCCC2(C)C1CC/C(=C\CO)CO (centres undefined),inactive,
C=CC1(C)CC(O)C2(CCC3C(C)(C(=O)O)CCCC3(C)C2=O)C1 (centres undefined),inactive,
CCc1ccc(Cc2ccc3c(c2)[C@]2(OC3)O[C@H](CO)[C@@H](O)[C@H](O)[C@H]2O)cc1,inactive,
COC1(CC(C)C)NC(=O)C(O)(Cc2ccccc2)NC1=O (centres undefined),inactive,
COC(=O)c1ccc(N2CCN(C)CC2)c(NC(=O)c2cccc(OC)c2)c1,inactive,
C=CC(C)(O)CC/C=C(\C)C(=O)OC1CC2(C(=O)O)CCC3(C)C(=CCC4C5(C)CCC(OC6OC(COC7OCC(O)C(O)C7O)C(O)C(OC7OCC(O)C(O)C7O)C6OC6OC(CO)C(O)C(O)C6OC6OCC(O)C(O)C6O)C(C)(C)C5CCC43C)C2CC1(C)C (centres undefined),,-4.78% [at 11.2 µM]
COc1c2c(c(C)c3c1C(=O)OC3)OC1(C)CC(O)C34OC(OC)(CC(OC(C)=O)C3(C)C1C2)OC4(C)C (centres undefined),inactive,
C=C1CC[C@]2(C(=O)O[C@@H]3O[C@H](CO)[C@@H](O)[C@H](O)[C@H]3O)CC[C@]3(C)C(=CCC4[C@@]5(C)C[C@H](O)[C@@H](O[C@@H]6O[C@H](C(=O)O)[C@@H](O)[C@H](O)[C@H]6O)[C@](C)(C=O)C5CC[C@]43C)C2C1 (some centres undefined),inactive,
CC(C)C1=CCC(C)(O)C(OC2OC(CO)C(O)C(O)C2O)C1 (centres undefined),inactive,
COC(=O)C1=CO[C@@H](O[C@@H]2O[C@H](CO)[C@@H](O)[C@H](O)[C@H]2O)[C@H]2[C@@H]1[C@H](O)C[C@]2(C)O,inactive,
CC(=O)OC1C=C(C(=O)O)C2(CO)CCC(C)C(C)(CCc3ccoc3)C2C1 (centres undefined),inactive,
COC(=O)C1=CO[C@@H](O[C@@H]2O[C@H](CO)[C@@H](O)[C@H](O)[C@H]2O)/C(=C\CO)[C@@H]1CC(=O)OCCc1ccc(O)cc1,inactive,
C[C@@H]1C(=O)OC[C@H]2C(C(=O)O)=C[C@@H]3CC(C)(C)C[C@]312,inactive,

Compound,Potency,"activity change, negative = inhibition"
COc1c(/C=C/C(C)(C)O)ccc2c1C(=O)OCc1cc(C)cc(O)c1O2,inactive,
CO[C@@H]1[C@H](O)CCC2(CO2)[C@H]1[C@@]1(C)O[C@@H]1CC=C(C)C (some centres undefined),inactive,
CC1CCC2(C)CCC3(C)C(=CCC4C5(C)CCC(O)C(C)(C(=O)O)C5CCC43C)C2C1C (centres undefined),inactive,
C=C1C[C@@]23CC[C@@H]4[C@](C)(C(=O)O)CCC[C@@]4(C)C2=CC[C@H]1C3,inactive,
CC(=O)OC[C@@]12[C@H](O)C[C@@H](C)[C@]3(C[C@@H](c4ccoc4)OC3=O)[C@H]1C[C@H](O)C[C@]21CO1,inactive,
CC1=CC(=O)[C@@]2(C(C)C)C[C@@H]12,inactive,
CC1(C)CCCC2(C)C(CO)C(CO)=CCC12 (centres undefined),inactive,
COC(=O)[C@]12C(=O)C(C)=C(O)[C@@]1(C)C(C)=CC1[C@@]34CC[C@@H](OC(C)=O)C(C)(C)C3[C@H](C[C@]12C)OC4=O (some centres undefined),inactive,
O=C(Nc1nc2cc(C(F)(F)F)cc(NC3CC3)n2n1)c1cccnc1,inactive,
COc1cc2c(c(OC)c1O)C(c1ccc(O)cc1)C1C(=O)OC3C(COC(=O)C1=C2)OC(CO)(OC1OC(COC(=O)/C=C/c2ccc(OC4OC(C)C(O)C(O)C4O)cc2)C(O)C(O)C1O)C3O (centres undefined),inactive,
CC(CCO)CCC1C2(C)CCCC(C)(C)C2CC[C@@]1(C)O (some centres undefined),inactive,
CC1CC[C@]2(C(=O)O)CC[C@]3(C(=O)O)C(=CCC4[C@@]5(C)CC[C@H](OC6OC(C)C(O)C(OC7OC(CO)C(O)C(O)C7O)C6O)C(C)(C)C5CC[C@]43C)C2C1C (some centres undefined),inactive,
CC1(C)CC[C@]2(C(=O)OC3OC(CO)C(O)C(O)C3O)CC[C@]3(C)C(=CCC4[C@@]5(C)C[C@@H](O)[C@H](OC6OC(C(=O)O)C(O)C(O)C6O)C(C)(C)C5CC[C@]43C)[C@@H]2C1 (some centres undefined),inactive,
COC1OC(=O)C2=C1C1(C)CCCC(C)(C)C1CC2O (centres undefined),inactive,
C=C1CC[C@H]2[C@@H](/C=C(\C)C(=O)[C@@]3(OC(C)=O)C[C@H](C)[C@H](OC(C)=O)[C@@H]3[C@H]1OC(C)=O)C2(C)C,inactive,
CC1NC(=O)CCCNC(=O)C(Cc2c[nH]c3ccccc23)NC(=O)C(C)NC(=O)C(C(C)C)NC(=O)C(C(C)c2ccccc2)NC(=O)C(C(C)C)NC1=O (stereo not drawn) (cyclo([GABA]AV[ξPhe(βξ-Me)]VAW); configuration not given here),inactive,
O=C1NC2CCc3nc4ccccc4c(=O)n3C2=Nc2ccccc21 (centres undefined),inactive,
CC1(C)CC2C3=CCC4C5(C)CCC(OC6OC(CO)C(O)C(OC7OC(CO)C(O)C(OC8OC(CO)C(O)C(OC9OC(COC%10OC(CO)C(O)C(O)C%10O)C(O)C(O)C9O)C8O)C7O)C6O)C(C)(C)C5CCC4(C)C3(C)CCC2(C(=O)O)CC1O (centres undefined),,1.03% [at 11.2 µM]
